These results are taken from PubChem BioAssay AID1224921 (Broad Institute, 2016).

Out of some 1,400 compounds screened, about 350 (25%) were called active. About 2% were inconclusive and are not listed. The rule behind the calls is not given here. Only a sample is shown. Results with a measured potency or affinity are listed apart.

This assay in a line: C. difficile growth inhibition, confirmation, 4-point retest (AID 1224921).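 Note: plate controls were DMSO wells for no effect and levofloxacin 16 µg/mL wells for full effect.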 Particulars: Clostridioides difficile clinical isolate growth, OD600, 24 h, hits give low values; at 30 µM unless noted.
In the case of `CCCNC(=O)Nc1ccc2c(c1)C(=O)N(C)C[C@H](OC)[C@H](C)CN(C)[C@@H](C)CO2`, the max activity was -3.68% [at 0.5 µM] (inactive).

`C[C@@H]1CN([C@H](C)CO)C(=O)c2c(c3ccccc3n2C)-c2ccccc2CO[C@@H]1CN(C)C(=O)N[C@H](C)c1ccccc1`: the max activity is 9.23% [at 35 µM] (inactive).

With `CCCNC(=O)Nc1ccc2c(c1)C(=O)N(C)C[C@@H](OC)[C@@H](C)CN(CC1CCCC1)[C@@H](C)CO2`, the max activity was -4.03% [at 1.95 µM] (inactive).

Turning to `O=C(C[C@@H]1CC[C@@H]2[C@H](COC[C@H](O)CN2CC2CCCCC2)O1)NCc1ccc(Cl)cc1`, the max activity is 22.4% [at 8 µM] (inactive).

Regarding `CO[C@H]1CN(C)C(=O)c2ccc(NC(=O)c3ccc(F)cc3)cc2OC[C@H](C)N(C(=O)CN(C)C)C[C@H]1C`, the max activity was -10.1% (inactive).

As to `O=C(C[C@H]1C[C@H]2c3cc(NC(=O)CC4CC4)ccc3O[C@H]2[C@@H](CO)O1)NCc1cccc(F)c1`, the max activity was -3.04% [at 1.95 µM] (inactive).

As for `Cc1ccc(-c2ccc3c(c2)O[C@H](CN(C)Cc2ccncc2)[C@H](C)CN([C@H](C)CO)S3(=O)=O)cc1`, the max activity is 34.8% (inactive).

With `C[C@H](CO)N1C[C@H](C)[C@H](CN(C)Cc2cccc(C(=O)O)c2)OCc2ccccc2-c2c(n(C)c3ccccc23)C1=O`, the max activity was -7.45% [at 0.5 µM] (inactive).

For the compound `CC1=CC2(CO)C(=O)[C@]3(CO3)[C@H]1[C@H]1[C@]2(C)C=C(CO)C(=O)[C@]12CO2`, the max activity is 15.6% (inactive).

As for `Cc1ccc(F)cc1S(=O)(=O)N[C@@H]1CCN(Cc2ccc(OC(C)C)cc2)C1`, the max activity is 34.7% [at 8 µM] (inactive).

Take `C[C@@H]1CN([C@H](C)CO)C(=O)c2c(c3ccccc3n2C)-c2ccccc2CO[C@H]1CN(C)C(=O)c1ccncc1`: the max activity is 18.8% (inactive).

In the case of `COc1ccccc1-c1ccc2c(c1)O[C@H](CN(C)C(=O)c1ccccc1)[C@H](C)CN([C@@H](C)CO)S2(=O)=O`, the max activity was 42.3% (inactive).

For the compound `C[C@H](CO)N1C[C@H](C)[C@@H](CN(C)S(=O)(=O)c2ccsc2)OCc2ccccc2-c2ccccc2C1=O`, the max activity is 26.8% (inactive).

As for `CO[C@@H]1CN(C)C(=O)c2ccc(NS(=O)(=O)CC(F)(F)F)cc2OC[C@@H](C)N(C(=O)NC(C)C)C[C@H]1C`, the max activity was 14.6% (inactive).

As for `Cc1noc(C)c1NC(=O)N(C)C[C@@H]1Oc2ccc(NC(=O)CCCCCC(=O)Nc3ccccc3N)cc2C(=O)N([C@@H](C)CO)C[C@@H]1C`, the max activity is -8.05% [at 1.8 µM] (inactive).

For `CO[C@H]1CN(C)C(=O)c2cc(NC(=O)NC3CCCCC3)ccc2OC[C@@H](C)N(CCc2ccccc2)C[C@H]1C`, the max activity was 25.3% (inactive).

As for `CC(C)CC#Cc1ccc2c(c1)O[C@H](CN(C)Cc1ccncc1)[C@@H](C)CN([C@H](C)CO)S2(=O)=O`, the max activity is 17.5% (inactive).

For the compound `C[C@@H]1CN([C@@H](C)CO)C(=O)c2cc(/C=C/c3ccccc3)cnc2O[C@H]1CN(C)C(=O)CN(C)C`, the max activity is 18% (inactive).

On to `COCC#Cc1ccc2c(c1)O[C@@H](CN(C)Cc1ccncc1)[C@@H](C)CN([C@H](C)CO)S2(=O)=O`, for which the max activity was 17.6% (inactive).

Regarding `O=C(NCCc1ccccc1)[C@H]1[C@H](CO)[C@H]2Cn3c(cccc3=O)[C@@H]1N2C(=O)C1CC1`, the max activity was -7.04% (inactive).

As for `C[C@H](CO)N1C[C@H](C)[C@@H](CN(C)Cc2cccnc2)Oc2cc(C#CC3CC3)ccc2S1(=O)=O`, the max activity was 21.4% (inactive).

`CCCN1C[C@@H](C)[C@H](OC)CN(C)C(=O)c2cc(NC(=O)c3ccc4c(c3)OCO4)ccc2OC[C@H]1C`: the max activity is 14.6% [at 35 µM] (inactive).

Consider `C[C@@H]1CN([C@H](C)CO)C(=O)c2ccccc2-c2ccccc2CO[C@H]1CN(C)C(=O)CCN(C)C`, for which the max activity is -7.05% [at 0.5 µM] (inactive).

On to `COc1ccc(CN(C)C[C@H]2Oc3ccc(NC(=O)Nc4ccc(C(F)(F)F)cc4)cc3C(=O)N([C@@H](C)CO)C[C@H]2C)cc1`, for which the max activity is -5.09% [at 0.5 µM] (inactive).

Take `CO[C@@H]1CN(C)C(=O)c2ccc(NS(=O)(=O)c3ccccc3C)cc2OC[C@H](C)N(S(C)(=O)=O)C[C@H]1C`: the max activity is -9.59% [at 8 µM] (inactive).

Turning to `CNC[C@@H]1Oc2cc(-c3cccnc3)ccc2S(=O)(=O)N([C@H](C)CO)C[C@H]1C`, the max activity is 14.8% (inactive).

As for `C[C@H]1CN([C@@H](C)CO)C(=O)c2ccccc2-c2ccccc2CO[C@H]1CN(C)S(=O)(=O)c1ccsc1`, the max activity was -19.4% (inactive).

For the compound `Cc1ccc(-c2ccc3c(c2)O[C@H](CN(C)Cc2cccnc2)[C@H](C)CN([C@H](C)CO)S3(=O)=O)cc1`, the max activity was 17.6% (inactive).

Turning to `CCCNC(=O)Nc1ccc2c(c1)C(=O)N(C)C[C@H](OC)[C@@H](C)CN(C)[C@@H](C)CO2`, the max activity was 4.84% [at 8 µM] (inactive).

As for `COCCNC(=O)C[C@@H]1CC[C@H]2[C@@H](COc3ccc(NS(=O)(=O)c4ccc(Cl)cc4)cc3C(=O)N2C)O1`, the max activity is 14.3% (inactive).

As for `CC(C)Cc1ccc(CN2CC[C@@H](NS(=O)(=O)c3ccccc3)C2)cc1`, the max activity was -12% [at 0.5 µM] (inactive).

Consider `CCCNC(=O)Nc1ccc2c(c1)C(=O)N(C)C[C@H](OC)[C@@H](C)CN(C(C)=O)[C@H](C)CO2`, for which the max activity was -7.56% [at 1.95 µM] (inactive).

For `CO[C@H]1CN(C)C(=O)c2ccc(NS(=O)(=O)c3ccc(C)cc3)cc2OC[C@H](C)N(C(=O)NC(C)C)C[C@H]1C`, the max activity was -11.4% [at 1.95 µM] (inactive).

Regarding `C/C=C/c1ccc2c(c1)O[C@H](CN(C)C(=O)c1ccc(F)cc1)[C@H](C)CN([C@@H](C)CO)S2(=O)=O`, the max activity was 18.5% (inactive).

For the compound `CO[C@H]1CN(C)C(=O)c2cc(NC(C)=O)ccc2OC[C@@H](C)N(Cc2nccs2)C[C@H]1C`, the max activity was -12.5% [at 8 µM] (inactive).

As to `CO[C@@H]1CN(C)C(=O)c2cc(NC(C)=O)ccc2OC[C@H](C)N(CC2CCCCC2)C[C@@H]1C`, the max activity was 16.5% (inactive).

`CC(=O)N[C@@H]1CC[C@H](CCNC(=O)Nc2ccc(C(F)(F)F)cc2)O[C@@H]1CO`: the max activity is 16.8% [at 8 µM] (inactive).

In the case of `CC(=O)N[C@H]1CC[C@@H](CCNC(=O)Nc2ccc(C(F)(F)F)cc2)O[C@H]1CO`, the max activity was 10.2% [at 7.5 µM] (inactive).
